# Bioassay records: PubChem BioAssay, National Center for Advancing Translational Sciences (NCATS)
# Hits are enriched below; roughly 1.5% of the tested compounds scored in any of these assays.
# ALOX12 inh: Primary qHTS assay for inhibitors of human arachidonate 12S-lipoxygenase (ALOX12): Round 2 | Polyunsaturated fatty acid lipoxygenase ALOX12 (Homo sapiens), P18054 | purified 12hLO, xylenol orange hydroperoxide absorbance | Potency, µM (top dose mostly 108 µM), for inactives: at the top dose activity change, negative = inhibition, actives largely listed as inhibitors | 580,000 compounds, 1.1% hits; also: potency is read from the fitted curve at half-maximal effect; % is scaled to controls: 0 for no effect and ±100 for the full control effect
# Target sequence (P18054 whole entry, looked up): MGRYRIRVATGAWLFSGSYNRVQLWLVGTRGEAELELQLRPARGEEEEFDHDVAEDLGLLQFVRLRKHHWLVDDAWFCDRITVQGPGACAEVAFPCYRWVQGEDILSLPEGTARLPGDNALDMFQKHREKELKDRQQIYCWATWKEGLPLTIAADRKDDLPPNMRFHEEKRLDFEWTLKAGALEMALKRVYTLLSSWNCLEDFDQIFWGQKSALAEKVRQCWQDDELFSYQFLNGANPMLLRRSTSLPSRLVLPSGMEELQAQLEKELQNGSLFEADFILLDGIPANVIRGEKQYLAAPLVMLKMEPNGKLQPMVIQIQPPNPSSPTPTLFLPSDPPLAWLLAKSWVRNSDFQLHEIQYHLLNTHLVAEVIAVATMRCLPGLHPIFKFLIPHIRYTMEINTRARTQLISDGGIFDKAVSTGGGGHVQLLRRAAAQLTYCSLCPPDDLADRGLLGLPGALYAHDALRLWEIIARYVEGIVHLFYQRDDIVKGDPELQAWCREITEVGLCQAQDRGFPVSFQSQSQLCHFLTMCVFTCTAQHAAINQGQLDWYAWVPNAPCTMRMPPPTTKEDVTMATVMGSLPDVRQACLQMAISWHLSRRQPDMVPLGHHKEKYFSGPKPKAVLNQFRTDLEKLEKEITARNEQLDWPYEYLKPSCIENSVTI
#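 Purified human 12hLO (150 nM final) in 25 mM Hepes, 0.01% Triton X-100, pH 7.0 was preincubated 15 min at room temperature with compound. Then 40 uM arachidonic acid was added, 30 min. Hydroperoxide was read by Fe-XO absorbance ratio 573/405 nm.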
# uPA generation: qHTS for Inhibitors of Cell Surface uPA Generation | Potency, µM (doses to about 38.3 µM), without a hit: at the highest dose activity change, negative = inhibition, usual class: inhibitors | cell surface uPA generation assay, qHTS | 330,000 compounds, 0.31% hits | AID 540303, 2011; active = well fitted inhibition curve with a large enough effect; inconclusive = small, poorly fitted or top-dose-only effect; inactive = no such curve, though single readings can be large or run the other way; tested in mouse RAW 264.7 cells; also: potency is read from the fitted curve at half-maximal effect; % is scaled to controls: 0 for no effect and ±100 for the full control effect; nearly all actives have a fitted effect of over 55% in size
# Integrin act MD: qHTS for Activators of Integrin-Mediated Alleviation for Muscular Dystrophy. alpha7betagal myoblasts, beta-gal FDG fluorescence, 48 h. Potency, µM (top dose mostly 38.3 µM), inactives show top-dose activation, actives largely listed as activators. 350,000 compounds, 0.064% hits. AID 624291, 2012;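 also: potency is read from the fitted curve at half-maximal effect; 100% = response of the positive control SU9516; nearly all actives have a fitted effect of over 60% in size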
#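 alpha7betagal+/- myoblasts (passage 13, 250/well) treated 48 h at 37C with compounds at 1:260 dilution of DMSO stock. Lysed, then beta-galactosidase activity read as FDG fluorescence (ex 480/em 540) after 30 min, with pre-read for autofluorescence.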
# Nrf2 ARE act: qHTS of Nrf2 Activators | AREc32 ARE-luciferase reporter (MCF7-derived line), luminescence, 24 h | Potency, µM (series often up to 46.1 µM), inactives show top-dose activation, hits mostly activators | 410,000 compounds, 0.31% hits | AID 624171, 2012; also: potency is read from the fitted curve at half-maximal effect; % of control where 0% means no effect; nearly all actives have a fitted effect of over 65% in size
#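 Luminescent ARE reporter assay in AREc32_Fluc cells: overnight plating at 37 deg C, 24 hr compound incubation, Steady-Glo added, 30 min RT before reading.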
# IL2 activator: qHTS of IL-2 Activators; IL-2 activation reporter assay, cell-based qHTS; stimulated with anti-CD3/CD4/CD28 beads; in transgenic mouse T cells; activation, % (series mostly up to about 46 µM); 360,000 compounds, 0.065% hits; in the data active = activation above about 50%; inconclusive = mostly about 30% to 49%; also: 0% is about no effect
#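 Screening format: compound pinned onto unstimulated transgenic mouse T cells, 60 min incubation, then anti-CD3/anti-CD4/anti-CD28 bead stimulation for 18 hours at 37 degrees C, followed by EGFP and DsRed detection.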
# * hit, by the source's call; i = inactive; ? = inconclusive; . = no result shown; [ ] = another dose, or the depositor's remark. Unless noted, calls follow the shape of the dose curve; as a rule, active = well fitted curve in the direction sought with a large enough effect; inconclusive = small, poorly fitted or top-dose-only effect, or another doubt; inactive = no such curve, though single readings can be large; an effect the other way counts as inactive or inconclusive.
SMILES,ALOX12 inh,uPA generation,Integrin act MD,Nrf2 ARE act,IL2 activator
Cc1cccc(C(=O)N2C(C(=O)NCc3ccccc3)COC23CCN(C(=O)CC(C)C)CC3)c1 (configuration not stated),102.7%,.,.,.,.
COc1ccc(C(=O)/C=C/c2ccc(-c3ccc(OC)cc3)o2)cc1,0.316µM*,.,.,.,.
S=c1[nH]nc(COc2ccccc2)n1/N=C/c1ccccn1,1.58µM*,1.5%,-24.8%,-0.2%,-4.7
O=C(O)c1cccc(NC(=S)NC(=O)c2ccc(-c3ccccc3)cc2)c1,?,-1.7%,14.3%,0.3%,-0.4
O=C(c1ccc2c3n(nc2c1)-c1ccccc1CO3)N1CCOCC1,.,7.08µM*,-7.7%,-0.6%,1.0
Cc1ccccc1C(=O)Nc1scc(-c2ccc(Br)cc2)c1C(=O)O,?,-23.5%,2.82µM*,-2.1%,-1.4
Cc1cc(N)n2nc(-c3ccccc3)cc2n1,-13.3%,-13.6%,6.7%,8.3%,-1.6
COc1ccc2nc(C[C@@H]3C[C@@H](C(C)C)[C@H](CNCc4ccccc4OC)C=C3C)[nH]c2c1,-7.7%,.,.,.,.
O=C(NCc1ccc(F)cc1)C1CN(Cc2ccccc2)C(=O)N1 (configuration not stated),-3.4%[176 µM],.,.,.,.
O=C(N[C@H]1[C@H](O)[C@H](O)C[C@@H]1c1cncnc1)c1ccc(C(F)(F)F)cc1,11.1%[176 µM],.,.,.,.
COCCCNc1oc(-c2ccc(C)cc2)nc1C#N,-21.9%,.,.,.,.
CCOC(=O)C1CCN(CCC(=O)Nc2cc(C)ccc2OC)CC1,16.9%,.,.,.,.
S=c1[nH]nc(Cn2cnc3ccccc32)n1-c1ccccc1,-28.5%,1.6%,8.91µM*,0.2%,-0.2
COC(=O)C1SCC2C(=O)N(Cc3cccc(C)c3)CC(=O)N21 (configuration not stated),-1.4%,3.3%,16.7%,0.6%,-0.1
Cc1noc(C)c1C(=O)Nc1nc(-c2cccs2)cs1,-20.1%,-15.4%,?,15.8µM*,-0.6
Cc1ccc(NC(=S)NC(=O)C2CCCC2)c(Br)c1,35.5µM*,-3.6%,-17.9%,5.5%,0.2
CCOC(=O)C1=C(C)OC(N)=C(C#N)C1c1ccc(C(F)(F)F)cc1 (configuration not stated),15.8µM*,.,.,.,.
N=C1S/C(=C\c2ccco2)C(=O)N1c1ccc2c(c1)OCO2,?,-7.7%,?,10.6%,0.5
C=CCc1cccc(CNc2nc3ccccc3n2C)c1O,31.6µM*,7.5%,0.4%,6.6%,-0.1
COc1cccc(C2C(C(=O)c3ccc(C)o3)=C(O)C(=O)N2c2cc(C)on2)c1 (configuration not stated),50.1µM*,-4.7%,1.1%,0.1%,5.0
CC1(C)Oc2cc3oc(-c4cc(O)cc(O)c4)cc3cc2CC1O (configuration not stated),?,8.91µM*,8.0%,-1.9%,0.0
COc1cccc(C2C(C(=O)c3cccs3)=C(O)C(=O)N2c2cc(C)on2)c1 (configuration not stated),?,-1.6%,5.6%,9.3%,1.4
COc1cc2c(cc1OC)CN(C(=O)/C=C/c1ccc([N+](=O)[O-])cc1)CC2,14.1µM*,-1.5%,-13.4%,4.6%,0.0
COc1ccccc1Cc1c(-c2ccco2)nc2ccc(Br)cn12,17.8µM*,.,.,?,1.7
CN(CC(=O)Nc1ccccc1C(F)(F)F)C(=O)COc1ccc2oc3c(c2c1)CCCC3,19.3%,.,.,.,.
SMILES,ALOX12 inh,uPA generation,Integrin act MD,Nrf2 ARE act,IL2 activator
N#C/C(=C/c1ccccc1)C(=O)Nc1ccc(N2CCOCC2)cc1,2.51µM*,.,.,.,.
CCCS(=O)(=O)NCc1ccc(C(=O)O)cc1,24.6%,.,.,.,.
O=C(Nc1ccc(Cl)cc1)Nc1ccccn1,20.1%,0.4%,?,10µM*,0.0
CC(c1cc2ccccc2o1)N(C)Cc1nc(-c2ccc(Cl)cc2)no1 (configuration not stated),2.8%,.,.,.,.
Cc1nc([C@@H]2CN(S(=O)(=O)c3ccc4c(c3)CCCC4)C[C@H]2C(N)=O)n[nH]1,26.9%,.,.,.,.
CC(=O)c1cccc(NC(=S)NC(=O)c2cccc(Cl)c2)c1,-19.8%,-5.2%,32.1%,12.2%,-1.9
Cc1cc(C(=O)N2CCC3(COc4ncccc4S(=O)(=O)N3)C2)no1 (configuration not stated),-0.3%[6.33 µM],.,.,.,.
CCCCCCCC/C=C\CCCCCCCC(=O)NCc1ccc(O)c(OC)c1,0.0%,.,.,.,.
COC(=O)C1OC(OC2C(OC3CC[C@@]4(C)C(CC[C@]5(C)C4C(=O)C=C4C6C[C@@](C)(C(=O)OC)CC[C@]6(C)CC[C@]45C)C3(C)C)OC(C(=O)OC)C(OC(C)=O)C2OC(C)=O)C(OC(C)=O)C(OC(C)=O)C1OC(C)=O (some centres not stated),12.0%,.,.,.,.
Cc1ccc2c(c1)c1ccc3c(c1n2C)C(=O)C=CC3=O,1.12µM*,?,-50.0%,10.3%,-0.7
COc1ccc(CNC(=O)c2csc(NC(C)C)n2)cc1,23.0%,.,.,.,.
CCCCN(C(=S)Nc1cccc(Cl)c1)C1CCN(C(C)=O)CC1,-25.5%,.,.,.,.
CC(C)c1ccc(O)c(NC(=S)NC(=O)c2ccc3c(c2)OCO3)c1,12.6µM*,-21.9%,-9.5%,2.7%,-0.9
Cc1ccc(OC2(C(=O)NC(C)c3nn[nH]n3)CCNCC2)cc1 (configuration not stated),-7.3%,.,.,.,.
Cc1ccccc1OCc1n[nH]c(=S)n1Cc1ccccc1,50.1µM*,-8.4%,-0.1%,0.2%,-6.7
Cc1cnc(-c2cccnc2)n1CC1CCNCC1,-1.8%,.,.,.,.
CCn1cc(CN2CCCCCNC(=O)[C@@H]3CCC[C@@H]32)c(C)n1,4.7%,.,.,.,.
O=C(NC(=S)Nc1ccccc1N1CCOCC1)c1ccc(-c2ccccc2F)o1,25.1µM*,5.5%,-13.1%,2.3%,-0.5
COC(=O)c1c(NC(=O)/C=C/C(=O)O)sc(Cc2ccccc2)c1C,.,-8.9%,-17.1%,22.4µM*,0.7
CN1CC(=O)N2C(c3cccc([N+](=O)[O-])c3)c3[nH]c4ccccc4c3C[C@H]2C1=O (some centres not stated),-4.2%,0.398µM*,0.0%,2.7%,-0.4
S=c1[nH]nc(COc2ccccc2)n1/N=C/c1ccccc1Br,?,-2.8%,?,1.9%,-1.9
CC1CCC(NC(=O)c2cc(=O)c3ccccc3o2)CC1 (configuration not stated),-11.4%,.,.,.,.
COc1ccc(CN(C)C(=O)CCl)cc1,0.0%,?,-3.5%,0.0%,-5.5
Cc1cc(C)c(C#N)c(OCC(=O)c2ccc(Br)cc2)n1,-11.8%,.,-22.3%,6.31µM*,1.4
O=C(O)c1cccc(NC(=S)N/N=C/c2ccccc2OCc2cccc(Br)c2)c1,28.2µM*,2.4%,16.8%,4.3%,-7.3
SMILES,ALOX12 inh,uPA generation,Integrin act MD,Nrf2 ARE act,IL2 activator
Cc1ccc(/C(N)=N/OC(=O)c2cccc(F)c2)cc1,1.0%,.,12.2%[7.66 µM],11.2µM*,-1.3
Cc1ncc(CO)c(/C=N/NC(=S)Nc2ccc(Cl)c(Cl)c2)c1O,44.7µM*,-17.4%,-18.0%,-0.6%,-0.6
COc1ccc(Nc2nc(-c3c[nH]c(C(=O)N4CCCC4)c3)cs2)cc1,-26.9%,.,.,.,.
CC1CC2=C(NC(=S)NC2c2ccccc2F)/C(=C/c2ccccc2F)C1 (configuration not stated),35.5µM*,3.6%,-10.3%,0.0%,1.8
Cc1cc2cc(NC(=O)c3ccco3)ccc2[nH]1,-6.9%,-8.7%,23.5%,-0.4%,-0.5
CCC(=O)Nc1cccc(-c2ccc(N3CCCCC3)nn2)c1,19.4%,0.891µM*,10.4%,-1.2%,0.2
CC1=C[C@@H](CNC(=O)c2ccccc2)[C@H](C(C)C)C[C@H]1Cc1nc2ccccc2n1C,-0.4%[176 µM],.,.,.,.
CN(C)c1ccc(/C=C(/C#N)C(=O)NCc2ccccc2)o1,-15.2%,3.0%,-7.1%,0.7%,82.8*
CC(C)CCOC(=O)C[N+](C)(C)CCOC1CC2CCC1(C)C2(C)C (configuration not stated),22.8%,10µM*,-0.1%,3.3%,-0.9
Fc1ccc(N=c2ssnc2Cl)c(F)c1,7.08µM*,-2.8%,24.4%,8.6%,-0.1
CCOC(=O)c1cnc2ccc(C)cc2c1Nc1cccc([N+](=O)[O-])c1,61.5%,.,.,.,.
